The whole screen tested about 310,000 compounds, of which about 14,000 (4.5%) showed an effect of 50% or more. Effects have a minus sign here. Only a selection was taken, and strong results are over-represented in it overall.
molecular target: human ether-à-go-go-related gene (hERG) potassium channel (human, UniProt Q12809); test: primary screen, population patch clamp on CHO cells stably expressing hERG; higher = less effect of the substance
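Also: peak tail current of the secondary pulse compared with the same well before compound.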

Chain of human ether-à-go-go-related gene (hERG) potassium channel (Q12809 whole entry, looked up): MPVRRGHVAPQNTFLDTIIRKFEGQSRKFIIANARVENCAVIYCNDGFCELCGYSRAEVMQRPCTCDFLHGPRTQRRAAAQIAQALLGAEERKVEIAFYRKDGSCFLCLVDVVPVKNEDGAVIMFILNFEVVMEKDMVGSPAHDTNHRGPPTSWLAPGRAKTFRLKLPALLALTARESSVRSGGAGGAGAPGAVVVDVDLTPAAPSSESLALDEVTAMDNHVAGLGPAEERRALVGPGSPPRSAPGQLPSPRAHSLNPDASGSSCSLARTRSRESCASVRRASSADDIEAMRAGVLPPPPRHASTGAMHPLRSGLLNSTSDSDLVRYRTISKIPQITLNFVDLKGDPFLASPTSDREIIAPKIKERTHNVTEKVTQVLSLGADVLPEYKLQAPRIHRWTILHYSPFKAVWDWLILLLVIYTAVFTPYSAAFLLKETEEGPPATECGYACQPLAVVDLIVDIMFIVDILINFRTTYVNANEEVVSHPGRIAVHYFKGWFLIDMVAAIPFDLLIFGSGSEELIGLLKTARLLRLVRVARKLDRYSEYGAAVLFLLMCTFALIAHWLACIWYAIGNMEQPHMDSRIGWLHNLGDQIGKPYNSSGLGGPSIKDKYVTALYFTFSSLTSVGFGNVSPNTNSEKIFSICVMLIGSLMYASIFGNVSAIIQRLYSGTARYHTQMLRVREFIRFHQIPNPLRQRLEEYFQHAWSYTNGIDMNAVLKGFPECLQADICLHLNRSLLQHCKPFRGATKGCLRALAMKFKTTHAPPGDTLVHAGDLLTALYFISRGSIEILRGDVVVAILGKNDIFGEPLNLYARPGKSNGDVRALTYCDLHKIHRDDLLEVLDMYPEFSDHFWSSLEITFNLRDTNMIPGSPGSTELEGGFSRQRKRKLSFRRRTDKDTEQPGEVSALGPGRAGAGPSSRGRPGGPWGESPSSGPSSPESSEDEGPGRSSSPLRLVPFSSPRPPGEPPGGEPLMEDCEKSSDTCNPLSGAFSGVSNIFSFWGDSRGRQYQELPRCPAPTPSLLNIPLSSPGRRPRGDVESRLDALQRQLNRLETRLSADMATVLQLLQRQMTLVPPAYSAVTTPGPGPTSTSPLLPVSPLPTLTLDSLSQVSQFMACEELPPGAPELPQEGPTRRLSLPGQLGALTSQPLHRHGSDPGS

Structure (SMILES)	hERG current change (%, negative = inhibition) at 10uM [%]
CCOC(=O)Nc1sc2c(c1C(N)=O)CCC(C)C2 (stereo not drawn)	16.4
C=CCN1C(=O)C2(C(C(=O)c3ccc(C)o3)=C(O)C(=O)N2CCCN2CCOCC2)c2ccccc21 (stereo not drawn)	3.04
O=C(O)c1nccnc1C(=O)Nc1ccc(Cl)cn1	17.6
Cc1ccc(NC(=O)c2ccc3c(c2)OCO3)cc1Cl	-2.98
CC(C)Cc1nnc(NC(=O)CN2C(=O)NC3(CCCC3)C2=O)s1	-9.22
O=C(c1noc2c1CCCC2)N1CCc2c([nH]c3ccccc23)C1c1ccccn1 (stereo not drawn)	-7.65
CCOC(=O)N1C=CC=C[C@@H]2[C@@H](N3C(=O)c4ccccc4C3=O)C(=O)N21	0.941
O=C(c1ccccc1[N+](=O)[O-])N1CCN(Cc2ccc3c(c2)OCO3)CC1	-13.4
CCc1cc2c(=O)c(-c3nc4ccccc4n3C)c(C)oc2c(CN2CCN(C)CC2)c1O	14.3
Cc1cc(NC(=O)CSCC(=O)NCc2cccc(C(F)(F)F)c2)no1	-18.7
Cc1sc2c(c1C)C(c1cccs1)=NCC(=O)N2CC(=O)NCc1cccs1	-56.2
COc1ccc(Cl)cc1NC(=O)COc1cccc(-n2cnnn2)c1	10.3
CCOc1cc2[nH]c(=O)n(CCCC(=O)NCc3ccc(OC)cc3)c(=O)c2cc1OCC	8.71
O=C(OCC(=O)N1CCCc2ccccc21)c1ccccc1NCCO	-15.9
O=C(Nc1ccccc1)C1=C[C@@H](c2ccccc2)C[C@@H](OCc2ccc(CO)cc2)O1	2.2
COCc1c(C(=O)N2CCN(S(=O)(=O)c3ccccc3Cl)CC2)oc2ccccc12	-13.9
COc1ccccc1C(=O)NCCSCc1ccccc1Cl	-15.4
Cc1nc2nc(SCC(=O)Nc3cccc(F)c3)[nH]c2cc1Br	23.2
CCCCSc1nnc(-c2ccc(C)cc2)n1C	-33.7
Cc1ccc(C(O)(c2ccc(C)c(C)c2)C2CN3CCC2CC3)cc1C.Cl (stereo not drawn)	-67.6

Structure (SMILES)	hERG current change (%, negative = inhibition) at 10uM [%]
CC1CC(C)CN(CC(O)COC2CC(C)CC(C)(C)C2)C1.Cl (stereo not drawn)	-32.3
O=C(NCCNc1ccc(Cl)cc1[N+](=O)[O-])c1cccnc1	-29.4
COc1ccccc1C(=O)CC(=O)C(=O)Nc1cccc([N+](=O)[O-])c1C	8.79
COc1ccccc1NC(=O)c1nnn(Cc2ccccc2)c1NC(C)=O	2.36
Cc1ccc2ccc3cccc4ccc1c2c34	14
CCC(C)(C)NC(=O)c1ccc2c(c1)S(=O)(=O)c1ccccc1C2=O	-16.8
CC(=O)N(C)c1ccc(N=Cc2c(O)ccc3ccccc23)cc1	-20.9
O=C(NNC(=S)NC(=O)c1ccccc1[N+](=O)[O-])c1ccc(Cl)cc1Cl	-58.2
Cc1cc(Cl)ccc1NC(=O)CSc1nnc(-c2ccncc2)n1Cc1ccco1	-52.8
CCCN1CCc2c(sc(NC(=O)C3CCN(S(=O)(=O)c4cccs4)CC3)c2C(N)=O)C1.Cl	-61.3
COc1cc(C(=O)N2CCN(C(=O)c3cc(-c4ccc(Br)cc4)n[nH]3)CC2)cc(OC)c1OC	-73.3
CCOc1ccc(C(=O)Nc2ccc(N3CCCC3)cc2)cc1	3.89
CCN(CC)CCNC(=O)CNC(=S)N(CCCN1CCOCC1)Cc1cccs1	15.7
CN(CC(=O)Nc1ccccc1C(F)(F)F)C(=O)CC1OC(=O)c2ccccc21 (stereo not drawn)	9.27
Cc1ccc(/C=N\NC(=O)Cc2noc3ccccc23)cc1	15.6
Cc1ccc2c(CN3CCCCC3)cc(=O)oc2c1	-16.1
CC1=C(C(N)=O)C(c2ccccc2)n2nc(-c3ccncc3)nc2N1 (stereo not drawn)	11.2
Cc1ccccc1N(C)C(=O)C1CCCN(c2ncnc3c2nc2n3CCCCC2)C1 (stereo not drawn)	-7.96
O=c1[nH]c2ccc(Cl)cc2c(-c2ccccc2)c1N1CCOCC1	2.46
Cc1cc(NC(=O)CCCn2cnc([N+](=O)[O-])n2)no1	1.48

Structure (SMILES)	hERG current change (%, negative = inhibition) at 10uM [%]
CCOC(=O)N1CCN(Cc2nc3cc(NC(=O)c4ccco4)ccc3n2CC)CC1	-58
CCc1ccc(OCC(=O)N/N=C(\C)c2ccc3c(c2)OCCO3)cc1	-21.5
Cc1cc(C)n(Cc2ccc(Cl)cc2Cl)c(=O)c1S(=O)(=O)c1ccccc1	14.7
O=C(CSc1nc(=O)n(CCN2CCOCC2)c2c1CCC2)Nc1ccc(OC(F)(F)F)cc1	-71.8
OCCN(Cc1ccccc1)Cc1ccc(Cl)cc1Cl	-14
Cc1ccc(NC(=O)CSc2nc(N)c3c4c(sc3n2)CSC(C)(C)C4)cc1	14.2
CCCCc1nc2ccccc2[nH]1	14.2
Cc1ccc(-c2noc(-c3ccccc3C(=O)N3CCN(C)CC3)n2)cc1	-51.2
CCN(CC)C(=O)c1n[nH]c(=O)c2ccccc12	4
CCOC(=O)C1CCN(Cc2cccc(Oc3ccc(Cl)cc3)c2)CC1	3.3
NS(=O)(=O)c1ccc(CCNCC(=O)NC2CC2)cc1	-64.1
O=C(CCS(=O)(=O)c1ccc(F)cc1)N1CCN(c2ccccc2)CC1	-23.2
O=C(CNC(=O)c1ccc(Br)o1)NCc1ccccc1Cl	1.15
CCN(CC)CCN(Cc1cc2cc(C)ccc2[nH]c1=O)C(=S)NCc1ccco1	-43.4
COc1cc(C(=O)NCC(=O)N/N=C(/C)c2cccs2)cc(OC)c1OC	-0.388
CCC(C)c1ccc(NC(=O)COc2c(F)c(F)c(C(F)(F)F)c(F)c2F)cc1 (stereo not drawn)	-57.4
CN1CCN(c2ccc([N+](=O)[O-])cc2C(=O)c2ccccc2)CC1	-54.2
COc1cccc(/C=C2\SC(=O)N(CC(=O)NCCCn3ccnc3)C2=O)c1	-31.6
Cc1ccc2c(CC(=O)Nc3ccc(N4CCN(C)CC4)cc3C)coc2c1	-72.8
CC(C(=O)Nc1ccc(Cl)cc1)N(C)Cc1cccs1 (stereo not drawn)	-15
